The nature of assay [1]: qHTS Assay for Identification of Small Molecule Agonists for Thrombopoietin (TPO) Signaling Pathway (AID 917). The procedure, abridged: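 Luciferase reporter (Glycoprotein IIb promoter) in IL-3-deprived Ba/F3 cells carrying human TPO receptor; compounds co-added with 26 pM TPO, incubated 24 h, 37 C. Steadylite luminescence measured after 10 min.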
Assay [2] is described as follows: Confirmation and Secondary Assay for Modulators of Hemoglobin Beta Chain Splicing at IVS2 705 locus (AID 930).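 Further: HeLa cells stably expressing the EGFP-705 splicing reporter; GFP fluorescence per well restored by corrected splicing of the IVS2-705 intron in EGFP; series mostly up to about 46 µM.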 The method in brief: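 HeLa IVS2-705 EGFP reporter cells, 500/well, compound 2 d at 37C; correct splicing yields fluorescent EGFP. Control: 500 nM antisense PNA. Read-out: total peak GFP intensity.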
For assay [3], the target named is Muscarinic acetylcholine receptor M1 (Rattus norvegicus) (UniProt P08482). Kind of assay: qHTS Assay for Antagonists of Acetylcholine Muscarinic M1 Receptor: Kinetic Measurement of Intracellular Calcium Response (AID 943). Further: series mostly up to about 35 µM; nearly all actives have a fitted effect of over 75% in size. The method in brief: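 Read-out: peak over basal Fluo-4 fluorescence, kinetic at 1 Hz for 4 min after EC80 carbachol (100 nM final). Rat M1-CHO cells, dye loaded 1 h at 37C, compound added 10 min before agonist.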
On the technique in general: qHTS replaces the single test concentration by a dilution series.

Assay [4] shares this target. Kind of assay: qHTS Assay for Antagonists of Acetylcholine Muscarinic M1 Receptor: Measurement of IP-One Response (AID 944). Further: nearly all actives have a fitted effect of over 75% in size. The method in brief: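 Read-out: HTRF competition between d2-IP1 and Eu-cryptate anti-IP1 antibody, emission 620 and 665 nm. Stimulus was carbachol, EC80 (200 nM), for 30 min in M1-CHO cells (rat receptor), after 10 min compound pre-treatment.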

In assay [5] the target is Pyruvate kinase PKM (Homo sapiens) (UniProt P14618). Kind of assay: qHTS Assay for Activators of Human Muscle Pyruvate Kinase (AID 954; active means well fitted curve in the direction sought with a large enough effect, not every such curve was filed as active). The procedure, abridged: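 A coupled luminescent readout tracked ATP made from ADP by purified PKM2. Final conditions included 0.1 nM enzyme, PEP and ADP at 0.5 and 0.1 mM, pH 7.2 imidazole buffer with BSA, and a one-hour room-temperature reaction.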

Assay [6] concerns the target Cytochrome P450 2C19 (Homo sapiens) (UniProt P33261). The assay can be described thus: qHTS Assay for Inhibitors and Substrates of Cytochrome P450 2C19 (AID 899). Further: nearly all actives have a fitted effect of over 60% in size. Further: potency means the concentration at half of the fitted maximal effect. The method in brief: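 5 nM human CYP2C19 with 10uM Luciferin-H EGE (at KM) in 50mM KPO4, compound preincubated 10 min at 37C, then NADPH regeneration for 60 min at 37C. Luciferin read by luminescence after detection reagent; normalized to 57uM ketoconazole as full inhibition.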

The target in assay [7] is Pyruvate kinase (Leishmania mexicana) (UniProt Q27686). Kind of assay: qHTS Validation Assay for Inhibitors of Leishmania Mexicana Pyruvate Kinase (AID 945). The procedure, abridged:
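Eight-point qHTS titrations; enzyme 0.2 nM LmPYK (E451W mutant); substrates 0.5 mM PEP, 0.1 mM ADP; 7 mM MgCl2; 1 h room temperature; PKLight luminescence normalized to neutral control.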

“And” between values parts separate entries of the source, which are not always exact repeats. Equal entries are not always repeated. Inconclusive results are not listed. Some compounds were tested as several samples or in several runs, with calls that do not always agree. The source made the active and inactive calls. Unless noted, the call rests on the fitted dose curve; in most records, active means well fitted curve in the direction sought with a large enough effect; inconclusive means small, poorly fitted or top-dose-only effect, or another doubt; inactive means no such curve, though single readings can be large; an effect the other way counts as inactive or inconclusive.

Chain of Pyruvate kinase PKM (Homo sapiens) (P14618 whole entry, looked up): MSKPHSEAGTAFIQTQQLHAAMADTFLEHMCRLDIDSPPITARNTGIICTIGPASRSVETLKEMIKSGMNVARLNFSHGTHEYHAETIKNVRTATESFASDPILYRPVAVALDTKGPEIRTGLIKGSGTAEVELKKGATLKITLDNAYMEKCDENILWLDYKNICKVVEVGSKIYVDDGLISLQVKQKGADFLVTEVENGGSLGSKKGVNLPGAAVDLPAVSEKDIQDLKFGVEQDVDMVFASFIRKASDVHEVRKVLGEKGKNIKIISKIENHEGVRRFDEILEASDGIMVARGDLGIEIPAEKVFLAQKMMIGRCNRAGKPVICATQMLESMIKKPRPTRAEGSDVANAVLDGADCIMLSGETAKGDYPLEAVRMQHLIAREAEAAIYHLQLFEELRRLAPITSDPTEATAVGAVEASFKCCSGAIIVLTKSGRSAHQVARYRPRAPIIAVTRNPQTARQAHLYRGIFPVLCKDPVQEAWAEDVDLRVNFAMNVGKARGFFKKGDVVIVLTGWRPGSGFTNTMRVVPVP
Chain of Muscarinic acetylcholine receptor M1 (Rattus norvegicus) (P08482 whole entry, looked up): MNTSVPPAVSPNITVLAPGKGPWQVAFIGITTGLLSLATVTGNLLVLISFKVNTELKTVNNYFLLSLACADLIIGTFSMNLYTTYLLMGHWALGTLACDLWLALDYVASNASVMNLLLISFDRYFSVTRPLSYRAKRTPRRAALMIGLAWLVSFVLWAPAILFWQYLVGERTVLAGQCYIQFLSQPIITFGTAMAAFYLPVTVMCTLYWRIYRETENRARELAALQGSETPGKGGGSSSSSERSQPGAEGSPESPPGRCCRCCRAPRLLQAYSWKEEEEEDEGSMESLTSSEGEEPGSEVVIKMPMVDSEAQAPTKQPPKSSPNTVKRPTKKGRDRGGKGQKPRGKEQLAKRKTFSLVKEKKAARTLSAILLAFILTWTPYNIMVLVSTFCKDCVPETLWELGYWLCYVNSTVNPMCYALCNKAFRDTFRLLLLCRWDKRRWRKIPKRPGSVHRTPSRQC
Chain of Pyruvate kinase (Leishmania mexicana) (Q27686 2-499 E452W): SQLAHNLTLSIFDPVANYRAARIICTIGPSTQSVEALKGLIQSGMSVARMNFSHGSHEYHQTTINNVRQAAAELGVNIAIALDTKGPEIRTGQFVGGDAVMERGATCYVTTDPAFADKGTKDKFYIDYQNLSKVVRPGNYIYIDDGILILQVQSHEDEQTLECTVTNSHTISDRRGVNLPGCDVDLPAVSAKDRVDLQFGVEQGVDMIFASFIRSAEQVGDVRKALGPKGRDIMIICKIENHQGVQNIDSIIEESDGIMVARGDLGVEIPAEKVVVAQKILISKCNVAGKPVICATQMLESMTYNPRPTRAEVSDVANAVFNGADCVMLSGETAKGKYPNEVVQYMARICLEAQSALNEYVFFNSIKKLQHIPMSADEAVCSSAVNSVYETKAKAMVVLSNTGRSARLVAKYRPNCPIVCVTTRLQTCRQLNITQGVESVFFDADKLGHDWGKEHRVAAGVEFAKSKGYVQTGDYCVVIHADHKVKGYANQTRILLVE
Chain of Cytochrome P450 2C19 (Homo sapiens) (P33261 whole entry, looked up): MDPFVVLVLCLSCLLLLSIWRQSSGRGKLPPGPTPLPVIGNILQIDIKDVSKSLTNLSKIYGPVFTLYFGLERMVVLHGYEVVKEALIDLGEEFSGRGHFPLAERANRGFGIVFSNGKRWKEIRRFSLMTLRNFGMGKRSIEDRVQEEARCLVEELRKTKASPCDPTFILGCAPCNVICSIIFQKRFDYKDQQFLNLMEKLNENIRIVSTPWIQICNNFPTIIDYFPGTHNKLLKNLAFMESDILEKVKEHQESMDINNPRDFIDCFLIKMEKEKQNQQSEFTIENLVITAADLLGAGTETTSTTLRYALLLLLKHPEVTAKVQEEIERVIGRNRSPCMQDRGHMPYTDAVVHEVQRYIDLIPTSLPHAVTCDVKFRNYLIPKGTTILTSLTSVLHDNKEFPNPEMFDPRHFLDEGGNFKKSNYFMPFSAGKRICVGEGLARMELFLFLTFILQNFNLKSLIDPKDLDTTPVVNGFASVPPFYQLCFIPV

Regarding `O=C(O)/C=C/c1ccc(O)c(O)c1`, the Potency entry in assay [1], in assay [3] and in assay [4] was “inactive” each time. In addition, the call in assay [2] and in assay [5] was inactive.

As to `O=C(O)c1cc2cc(F)ccc2[nH]1`, the Potency result in assay [6], in assay [1], in assay [3], in assay [4] and in assay [7] was “inactive” each time. In addition, the compound was called inactive in assay [2] and in assay [5].

In the case of `C=C1C(=O)O[C@@H]2[C@H]3O[C@]3(C)CCC=C(C)CC[C@@H]12`, the Potency entry in assay [6] was “inactive”.

As for `C[C@](Cc1ccc(O)c(O)c1)(NN)C(=O)O`, in assay [6], the Potency result was “inactive”.

Take `NCCCCN=C(N)N`: the Potency entry in assay [1], in assay [3], in assay [4] and in assay [7] was “inactive” throughout. Further, the compound was called inactive in assay [2] and in assay [5].

For `CCCc1c(-c2ccc(O)cc2)nn(-c2ccc(O)cc2)c1-c1ccc(O)cc1`, in assay [6], the Potency is 10 µM (active). Further, the Potency result in assay [3] and in assay [7] was “inactive” in each case. In addition, in assay [5], the compound was classed as inactive.

For the compound `CC(C)Cn1c(=O)n(C)c(=O)c2[nH]cnc21`, the Potency entry in assay [1], in assay [3], in assay [4] and in assay [7] was “inactive” each time. In addition, the compound was called inactive in assay [2] and in assay [5].

Turning to `C[C@H](NC(=O)/C(C#N)=C/c1ccc(O)c(O)c1)c1ccccc1`, the Potency result in assay [6], in assay [3] and in assay [4] was “inactive” each time. Also, in assay [5], the outcome was inactive.

On to `Cn1ccnc1`, for which the Potency entry in assay [6], in assay [1], in assay [3], in assay [4] and in assay [7] was “inactive” in each case. The result in assay [5] was inactive.

For the compound `O=C(O)c1ccccc1Nc1cccc(OCc2ccc3ccccc3n2)c1`, the Potency result in assay [6] was “inactive and 5.01 µM (active)”. For the same compound, the Potency entry in assay [3], in assay [4] and in assay [7] was “inactive” throughout. Also, in assay [5], the result was inactive.

For the compound `CC(=O)NNC(=O)N1Cc2ccccc2Oc2ccc(Cl)cc21`, the Potency entry in assay [6] and in assay [7] was “inactive” in each case. The compound was classed as inactive in assay [5].

Consider `O=[N+]([O-])c1cccc2c(Br)[nH]nc12`, for which the Potency result in assay [1] and in assay [7] was “inactive” throughout. Further, the call in assay [2] and in assay [5] was inactive.

In the case of `COCc1nc2c([nH]1)c(=O)n(C)c(=O)n2CC(C)C`, the Potency result in assay [6], in assay [1] and in assay [3] was “inactive” in each case. In addition, the compound was called inactive in assay [5].

(Values after PubChem BioAssay (NCATS).)
